Data as given in PubChem BioAssay AID1030 (National Center for Advancing Translational Sciences (NCATS), 2008).
Hit rate of the full screen: of about 220,000 compounds, about 16,000 (7.3%) were called active. Not shown: some 25% with an inconclusive outcome. Calls follow the shape of the dose curve; as a rule, active = well fitted inhibition curve with a large enough effect (not every such curve was filed as active); inconclusive = small, poorly fitted or top-dose-only effect, or another doubt; inactive = no such curve, though single readings can be large or run the other way. Shown is part of a subset that was picked to be rich in actives.

Target: Aldehyde dehydrogenase 1A1 (Homo sapiens) (UniProt P00352)
Test: qHTS Assay for Inhibitors of Aldehyde Dehydrogenase 1 (ALDH1A1);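 as to activity, negative = inhibition: plate controls were no enzyme wells and a reference inhibitor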
Conditions: Purified ALDH1A1, NADH fluorescence, propionaldehyde substrate; series mostly up to 75.3 µM; activity, negative = inhibition: at the top concentration
Potency is read from the fitted curve at half-maximal effect.

Sequence of Aldehyde dehydrogenase 1A1 (Homo sapiens) (P00352 whole entry, looked up): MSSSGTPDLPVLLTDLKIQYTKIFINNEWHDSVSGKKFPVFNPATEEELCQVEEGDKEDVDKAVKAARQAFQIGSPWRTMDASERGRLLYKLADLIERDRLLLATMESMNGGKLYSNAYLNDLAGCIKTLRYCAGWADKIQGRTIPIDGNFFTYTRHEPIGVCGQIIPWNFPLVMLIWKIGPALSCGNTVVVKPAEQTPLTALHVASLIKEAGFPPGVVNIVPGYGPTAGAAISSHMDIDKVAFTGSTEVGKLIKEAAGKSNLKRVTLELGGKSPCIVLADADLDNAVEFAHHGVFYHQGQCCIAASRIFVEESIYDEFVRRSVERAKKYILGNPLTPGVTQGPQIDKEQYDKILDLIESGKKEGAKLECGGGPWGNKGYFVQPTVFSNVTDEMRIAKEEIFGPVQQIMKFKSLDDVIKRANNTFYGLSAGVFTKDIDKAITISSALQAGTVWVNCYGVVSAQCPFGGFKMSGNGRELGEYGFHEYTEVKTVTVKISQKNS

activity, negative = inhibition, inactive:
COc1cccc(/C=C/C(=O)Nc2ccc3c(c2)OCCO3)c1 -1.38%
O=C(Cc1ccccc1)NNS(=O)(=O)c1ccc([N+](=O)[O-])cc1 15.8%
COc1ccccc1-c1nnc(NC(=O)c2cccc(N3C(=O)CCC3=O)c2)o1 -5.89%
COc1ccc(OC)c(-n2nnnc2SCC(=O)Nc2cc(C)ccc2OC)c1 -7.65%
O=C(NCc1ccc2c(c1)OCO2)c1sccc1Br -7.89%
Cc1ccc(C)c(CSc2nc(-c3ccco3)nc3c2c(=O)n(C)c(=O)n3C)c1 2%
COc1ccc(CCNC(=O)c2ccc(CS(=O)(=O)c3ccc(Br)cc3)o2)cc1OC 21.2%
COc1cccc(CN2CCNC(=O)C2CC(=O)N(C)CCc2ccccn2)c1 (stereo not given) -0.0979%
Cc1c(NS(=O)(=O)c2ccc(NC3CCCC3)c([N+](=O)[O-])c2)c(=O)n(-c2ccccc2)n1C 8.67%
COCC(=O)Nc1nnc(COc2ccccc2)s1 8.96%
O=C(COC(=O)CNC(=O)c1ccccc1F)NCC(F)(F)F 0.995%
O=C(CC(O)(C(F)(F)F)C(F)(F)F)Nc1ccc(Cl)c(Cl)c1 -4.42%
O=C(c1cccc([N+](=O)[O-])c1)N1CCN(C(=O)c2ccco2)CC1 -8.13%
C/C(=N\OCC(=O)Nc1ccc(Br)cc1)c1cccs1 3%
CN(CC(=O)N1CCN(c2ccccc2)CC1)S(=O)(=O)c1cccs1 7.8%
CCOC(=O)c1[nH]ncc1CN1CCCC(C(=O)c2ccc(OC)cc2C)C1 (stereo not given) 5.87%
O=C1COc2ccc(C(=O)COC(=O)c3cccnc3Cl)cc2N1 -2.97%
COc1ccc(C(=O)NC(Cc2ccc(OC(=O)c3ccc(OC)cc3)cc2)C(=O)O)cc1 (stereo not given) -7.25%
COc1ccc(-n2nnnc2SCC(=O)Nc2ccccc2)cc1 3.98%
CCOc1ccc(NC(=O)CSc2ncnc3c2sc2ccccc23)cc1 -5.68%
O=C(CSc1nc2ccc(Nc3nc(N4CCOCC4)nc(N4CCOCC4)n3)cc2s1)NCc1ccco1 -6.31%
CC1=CC(C)(C)NC(=S)N1c1ccccc1 4%
O=[N+]([O-])c1ccccc1NCc1ccc(Cl)cc1 4.53%
O=C(CNS(=O)(=O)c1ccccc1)NCC(=O)OCc1ccccc1F -0.533%
Cc1cc(CNCc2c(C(=O)N(C)Cc3ccccc3)nc3ccccn23)nn1C -8.13%
Cc1cc(CNC(=O)c2cccc([N+](=O)[O-])c2)c2ccccc2n1 1.21%
C=CCC(C)(O)c1ccco1 (stereo not given) 12.8%
NC(=O)c1ccccc1N(Cc1ccccc1)S(=O)(=O)c1ccccc1 3.35%
O=C(Nc1cccc(C(F)(F)F)c1)c1cnccn1 4.04%
Cc1ccnc(N)c1 -5.54%
Cc1nc(Nc2ccc(S(=O)(=O)N3CCCC3)cc2)c2nnn(Cc3ccccc3)c2n1 5.63%
Cc1cc(C(=O)N/N=C/c2ccccc2[N+](=O)[O-])c(C)o1 -5.15%
COc1cccc(OC)c1C(=O)Nc1ccc(N2CCCCC2)cc1 -1.34%
CCCNC(=O)CN(Cc1ccccc1F)S(=O)(=O)c1ccc(C)cc1 -8.44%
CCN(CC)c1ccc(/C=N/Nc2nc(C)cc(C)n2)c(O)c1 2.46%
CCOC(=O)C1(Cc2ccc(Cl)cc2)CCN(C(=O)C2=NNC(=O)CC2)CC1 12.8%
C=CC1=C2C=C(C3CC3)N(CC(C)C)C=C2C(=O)C(C)(OC(=O)c2ccco2)C1=O (stereo not given) -1.97% [at 13.5 µM]
CCOc1cccc(/C(O)=C2/C(=O)C(=O)N(CCOC)C2c2ccncc2)c1 (stereo not given) -3.89%
O=c1[nH]n(-c2ccc([N+](=O)[O-])cc2)c(=O)c2ccccc12 0.106%
Cc1ccc(C(=O)Cc2nnc(C)s2)cc1 5.21%
CC1(CCC(=O)OC2CCCCC2)OCCO1 -6.23% [at 13.5 µM]
Cc1nccc(-c2ccc(-n3c(C)ccc3C)cc2)n1 -3.39%
CCCCC(CC)CNC(=O)CCCCn1c(=O)[nH]c2ccsc2c1=O (stereo not given) 0.924%
Cc1ncc([N+](=O)[O-])n1CCOC(=O)c1ccc(Br)cc1 4.54%
Cc1cc(OC(=O)c2ccccc2Cl)ccc1N1C(=O)CCC1=O -0.192%

Potency, active:
Cc1nc([N+](=O)[O-])nn1C12CC3CC(CC(Br)(C3)C1)C2 8.91 µM
CCOc1cc(/C=C2/N=C(c3ccc(C(C)(C)C)cc3)OC2=O)cc(Cl)c1OS(C)(=O)=O 22.4 µM
COc1ccc(N2C(=O)CC(Nc3ccc(F)cc3)C2=O)c([N+](=O)[O-])c1 (stereo not given) 17.8 µM
O=C(NCCc1ccco1)c1nn(Cc2ccccc2)c(=O)c2ccccc12 17.8 µM
Cc1c(NC(=O)/C=C/C(=O)O)cccc1[N+](=O)[O-] 25.1 µM
COc1ccc2c(c1)CCc1c(C(=O)N3CCCC3)noc1-2 10 µM
c1ccc(COc2ccccc2CNCc2cccnc2)cc1 17.8 µM
O=C1[C@@H]2C(c3cccnc3)=NO[C@@H]2C(=O)N1c1ccc(Cl)cc1Cl 3.55 µM
CCOC(=O)c1cccc(NC(=O)CN(c2ccc(C)cc2)S(=O)(=O)c2c(C)noc2C)c1 7.94 µM
CSc1c(SCc2ccccc2)cnn(Cc2ccccc2)c1=O 11.2 µM
